# Screening data (PubChem BioAssay)
# HT1080 IDH1KD tx: HT-1080 IDH1 knockdown cell toxicity (counter line). 2% of 360,000 active. Potency, µM (titrated, usually from 46.1 µM), for the others: at the highest dose activity, negative = toxicity, actives largely listed as cytotoxic. HT-1080 IDH1 knockdown viability, ATP luminescence, 48 h;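 note: potency is the fitted concentration of half-maximal effect; 0% = DMSO wells and -100% = cell-free medium wells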
#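 Viability of IDH1-knockdown HT-1080 fibrosarcoma cells was assessed by CellTiter-Glo after 48 h at 37 °C with titrated compound; concentration-effect curves were classified by fit quality and response size.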
# TDP1 cell noCPT: qHTS for Inhibitors of human tyrosyl-DNA phosphodiesterase 1 (TDP1): qHTS in cells in absence of CPT; DT40 Tdp1-/- hTDP1 cells, no CPT, ATP luminescence, 48 h; Potency, µM (series often up to 46.2 µM), for the others: top-dose activity change, negative = growth inhibition, hits mostly inhibitors; 15% of 420,000 active; note: potency is the fitted concentration of half-maximal effect; nearly all actives have a fitted effect of over 55% in size
#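 Luminescent ATP content (CellTiter-Glo) served as the growth readout. Knockout chicken DT40 cells expressing human TDP1 were exposed to compounds without camptothecin for a minimum 48 hr at 37 °C.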
# DT40 TDP1 CPT: growth inhibition of DT40 Tdp1-/-;hTDP1 cells with camptothecin (screen for TDP1 inhibitors); chicken DT40 Tdp1-/-;hTDP1 cells + 20 nM CPT, ATP luminescence, 48 h; AID 686979; 12% of 420,000 active; Potency, µM (series often up to 46.2 µM), for the others: at the highest dose activity change, negative = growth inhibition, actives largely listed as inhibitors; note: potency is the fitted concentration of half-maximal effect; nearly all actives have a fitted effect of over 55% in size
#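 Chicken DT40 Tdp1-/- cells stably complemented with human TDP1 were seeded at 400 cells/well in medium containing 20 nM camptothecin, exposed to pin-transferred compounds, and grown at 37 °C for at least 48 hr. Viability was read as ATP luminescence.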
# ALOX12 inh: ALOX12 (human) lipoxygenase inhibition | Potency, µM (doses to about 108 µM), for inactives: at the highest dose activity change, negative = inhibition, actives largely listed as inhibitors | AID 1671190 | P18054 | 1.1% of 580,000 active | purified 12hLO, xylenol orange hydroperoxide absorbance; note: potency is the fitted concentration of half-maximal effect
# Target sequence (P18054 whole entry, looked up): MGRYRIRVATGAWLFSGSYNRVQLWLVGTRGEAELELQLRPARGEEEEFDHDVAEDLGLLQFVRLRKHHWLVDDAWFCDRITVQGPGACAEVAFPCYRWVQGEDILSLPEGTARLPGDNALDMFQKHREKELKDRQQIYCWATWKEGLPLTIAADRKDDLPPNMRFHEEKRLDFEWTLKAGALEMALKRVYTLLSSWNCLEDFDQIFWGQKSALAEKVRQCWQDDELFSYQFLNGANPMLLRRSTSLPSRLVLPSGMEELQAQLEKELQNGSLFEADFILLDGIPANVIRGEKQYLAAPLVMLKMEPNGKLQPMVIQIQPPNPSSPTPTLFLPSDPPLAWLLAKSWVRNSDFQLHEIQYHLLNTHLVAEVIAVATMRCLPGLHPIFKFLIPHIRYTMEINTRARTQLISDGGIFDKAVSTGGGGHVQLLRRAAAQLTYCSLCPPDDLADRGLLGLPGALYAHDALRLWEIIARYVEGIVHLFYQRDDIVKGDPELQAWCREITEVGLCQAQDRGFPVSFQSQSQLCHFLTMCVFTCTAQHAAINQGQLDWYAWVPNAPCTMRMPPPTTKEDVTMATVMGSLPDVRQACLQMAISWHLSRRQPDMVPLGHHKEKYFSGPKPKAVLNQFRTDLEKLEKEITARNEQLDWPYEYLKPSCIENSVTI
#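 Purified human 12hLO (150 nM final) in 25 mM Hepes, 0.01% Triton X-100, pH 7.0 was preincubated 15 min at room temperature with compound. Then 40 uM arachidonic acid was added, 30 min. Hydroperoxide was read by Fe-XO absorbance ratio 573/405 nm.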
# IL1B secr inh: inflammasome signaling inhibition, IL-1 beta readout | 4.7% of 360,000 active | activity change, % at 57.5 µM | THP-1 LPS/ATP IL-1B secretion, AlphaLISA, 16 h; stronger effect = lower value | AID 743279; in the data active = activity change below about -50%; inconclusive = mostly about -30% to -49%
#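 Secreted IL-1B measured by AlphaLISA bead assay after 16 h compound exposure of THP-1 cells; compounds (final up to 57.5 uM) added 1 h before LPS (250 ng/mL) and ATP (1.25 mM) stimulation; lower signal means less secretion.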
# HT1080-NT tox: kills 2HG-producing HT-1080-NT fibrosarcoma cells | HT-1080-NT fibrosarcoma viability, CellTiter-Glo ATP luminescence, 48 h | 1.6% of 360,000 active | Potency, µM (highest dose often 46.1 µM), inactives show top-dose activity, negative = less viability, actives largely listed as cytotoxic;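 note: NT is the 2HG producing partner of a matched IDH1 knockdown line; potency is the fitted concentration of half-maximal effect; 0% = DMSO-treated cells and -100% = media-only wells without cells; nearly all actives have a fitted effect of over 55% in size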
#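 A 48-hour cytotoxicity screen used HT-1080-NT cells plated 2 hours before compound delivery. ATP-based CellTiter-Glo luminescence measured viability, normalized to DMSO and no-cell controls.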
# The depositor's hits bear a star; ? = inconclusive; . = not tested or not shown; ! = not confirmed by another sample; [ ] = another dose, or the depositor's remark. Shown is part of a subset that was picked to be rich in hits. Unless noted, calls come from the whole dose curve; as a rule, active = well fitted curve in the direction sought with a large enough effect; inconclusive = small, poorly fitted or top-dose-only effect, or another doubt; inactive = no such curve, though single readings can be large; an effect the other way counts as inactive or inconclusive. Unless noted, % is set by controls: 0 for no effect and ±100 for the full control effect.
SMILES,HT1080 IDH1KD tx,TDP1 cell noCPT,DT40 TDP1 CPT,ALOX12 inh,IL1B secr inh,HT1080-NT tox
C=CCN(C)C(=O)[C@H]1CN2CCC1C[C@@H]2Cn1cc(-c2ccccc2)nn1 (stereo partly drawn),.,.,.,17%[176 µM],.,.
COc1cccc(/C=C/c2nc3ccccc3c(=O)n2-c2ccc(Cl)cc2)c1OC,.,?,15µM*,-25%,.,.
CCN(CC)/[N+]([O-])=N/O,.,-13%,-9%,.,.,.
Cc1cccc(-n2c(/C=C/c3cccc4ccccc34)nc3ccccc3c2=O)c1,.,6.5µM*,9.2µM*,7%,.,.
CCCCn1c(=O)c(C(=O)NCc2ccc(Cl)cc2)c(O)c2ccccc21,5%,?,-87%,0%,69,15%
COc1ccc(C(=O)C2CCCN(Cc3ccon3)C2)c(OC)c1 (stereo not drawn),8%,?,?,2%,13,7%
O=c1[nH]c(=O)n(CCC2=CCCCC2)c(O)c1C=NC1CCN(Cc2ccccc2)CC1,-11%,16µM*,15µM*,148%,?,-21%
CN1CC[C@@]23CCCCC2C1Cc1ccc(O)cc13 (stereo partly drawn),.,-2%[9.04 µM],9%[9.04 µM],-11%,.,.
COCC(=O)NC[C@H]1C[C@@H]2CCN1C[C@@H]2c1cc(-c2ccc(OC)cc2)nn1C,.,.,.,19%[176 µM],.,.
CC12CCC3C(CCC4(O)CC(O)CCC34C=NO)C1(O)CCC2C1=COC(=O)C1 (stereo not drawn),0.58µM*,8.2µM*,16µM*,12%,-104*,0.82µM*
CC(C)Oc1cc(-n2c(=S)[nH]c3ccccc3c2=O)c(Cl)cc1Cl,?,16µM*,?,0%,29,-27%
C[C@]12C=CC(=O)C=C1CC[C@@H]1[C@@H]2CC[C@@]2(C)[C@H]1CC[C@]2(C)O,.,19µM*,?,4%,.,.
NC1CCCCC1N=Cc1c(O)n(CCc2ccc(F)cc2)c(=O)[nH]c1=O (stereo not drawn),20%,18µM*,?,0%,-6,12%
COc1ccc(Cl)cc1NC(=O)C1CCN(c2nnc(C)c3c(C)n(-c4ccccc4)nc23)CC1,.,15µM*,18µM*,-27%,.,.
COc1ccc(OC)c(CN2CCN(C(=O)COc3cccc(C)c3)CC2)c1,-1%,?,26µM*,?,-4,-1%
Cn1nc(C2CCCCC2)cc1[C@H]1CN2CC[C@H]1C[C@@H]2CNC(=O)NCc1ccccc1,.,.,.,19%,.,.
O=C1NCN(c2ccccc2)C12CCN(C(c1ccnc3ccccc13)c1nnnn1Cc1ccccc1)CC2 (stereo not drawn),-28%,?,?,-17%,-51*,?
CN(C)C1C(=O)C(C(N)=O)=C(O)C2(O)C(=O)C3=C(O)c4c(O)cccc4C(C)(O)C3CC12 (stereo not drawn),-8%,-19%,-27%,.,-17,-10%
O=C([C@H]1CN2CCC1C[C@@H]2Cn1cc(CSc2ccccc2)nn1)N1CCOCC1 (stereo partly drawn),.,.,.,15%[176 µM],.,.
COc1ccc(-c2cc3c(cn2)CN(C)CCN3)cn1,.,.,.,-4%[176 µM],.,.
Cc1ccsc1CNCCc1ccccc1F,12%,4%,3%,14%,-28,7%
C#C[C@]1(O)CC[C@H]2[C@@H]3CCC4=CC(=O)CC[C@]4(C)[C@H]3CC[C@@]21C,2%,-11%,-23%,-11%,3,20%
CCCn1c2ccccc2c2nnc(SCC(=O)Nc3cccc(C(C)=O)c3)nc21,.,15µM*,?,-13%,.,.
CC(=NCCC(c1ccccc1)c1ccccc1)c1c(O)n(C)c(=O)n(C)c1=O,-8%,13µM*,21µM*,-8%,47,-9%
CCOC(=O)C1=CC(=C2C(=O)N(CC)C(=S)N(CC)C2=O)c2ccccc2O1,4%,-9%,1%,18µM*,-15,5%
SMILES,HT1080 IDH1KD tx,TDP1 cell noCPT,DT40 TDP1 CPT,ALOX12 inh,IL1B secr inh,HT1080-NT tox
CN(C)C1C(=O)C(C(N)=O)=C(O)[C@@]2(O)C(=O)C3=C(O)c4c(O)cccc4[C@@](C)(O)C3[C@H](O)C12 (stereo partly drawn),.,-70%,8.4µM*,.,.,.
O=C(CCn1nc(-c2ccc(Cl)cc2)ccc1=O)N1CCC2(CC1)OCCO2,0%,-9%,-17%,-5%,-4,-2%
CC1=CC(=O)OC2CC3OC4C[C@@H](C)C5OC6CC7O[C@]8(C)C/C=C\C9OC%10CC%11OC(CC(C)CO)CC(O)[C@]%11(C)OC%10CC9OC8C[C@]7(C)O[C@]6(C)CCC5OC4C[C@]3(C)OC12 (stereo partly drawn),9%,21µM*,18µM*,-5%,-8,-2%
COC(=O)C1=C(C)NC(C)=C(C(=O)OCC(C)=O)C1c1ccccc1[N+](=O)[O-] (stereo not drawn),.,12µM*,19µM*,.,.,.
COc1ccc2c(c1)c(CCN)c(C)n2Cc1ccccc1,?,21µM*,?,-12%,-52*,?
O=[N+]([O-])c1ccccc1CNCCc1c[nH]c2ccccc12,-1%,-10%,2%,0.56µM*,?,-9%
CCOC(=O)C1=C(C(=O)OCC)C2(c3ccccc3)c3ccccc3C1(C)N2C (stereo not drawn),.,.,.,0%,.,.
C[C@]12CCC(=O)C=C1CC[C@@H]1[C@@H]2CC[C@@]2(C)[C@H]1CC[C@]2(C)O,-10%,?,?,-14%,35,5%
COc1ccc2c(c1)c(C(=O)NC(C)C(C)C)c(C)n2C1CC1 (stereo not drawn),.,.,.,4%,.,.
CCC(=O)O[C@](Cc1ccccc1)(c1ccccc1)[C@H](C)CN(C)C,.,38µM*,43µM*,.,.,.
COc1ccccc1C1=NCC(=O)N(CC(=O)Nc2ccccc2)c2sc3c(c21)CCCC3,.,.,.,14%,.,.
COc1cc2c(cc1OCc1ccccc1)NC(=O)C21CCN(c2nc(C)cnc2C)CC1,.,.,.,1%,.,.
Cc1ccc(C(=O)N2CCC3(CC2)c2nccn2-c2ccccc2CN3CC(C)C)cc1F,.,.,.,7%,.,.
CCOC(=O)Cc1ccccc1,.,.,.,-2%[176 µM],.,.
CCCS(=O)(=O)N1[C@H]2CC[C@@H]1c1cnc(-c3ccc(F)cc3)nc1C2,.,.,.,14%,.,.
CCOC(=O)C1(c2ccccc2)CCN(CC(=O)c2ccc(NC(C)=O)cc2)CC1,-4%,?,?,-17%,11,-5%
N#Cc1cc2c(cc1C(=O)c1cccs1)OCCO2,.,.,.,-5%,.,.
CCN(CC)CCCN=Cc1c(O)n(CCc2ccc(F)cc2)c(=O)[nH]c1=O,5%,-23%,-4%,21%,-14,4%
Cc1[nH]c2ccccc2c1CCN,-7%,?,-29%,-6%,-4,-15%
